Measured values from PubChem BioAssay AID651593 (National Center for Advancing Translational Sciences (NCATS), 2012).
The campaign covered roughly 1,100 compounds. About 860 (78%) were called active. Another 19% or so got no clear call; they are omitted. So high a share suggests a set chosen from earlier hits. Some of the results follow. Unmarked numbers belong to inactive results. Calls come from the whole dose curve; as a rule, active = well fitted activation curve with a large enough effect; inconclusive = small, poorly fitted or top-dose-only effect; inactive = flat fitted curve, though single readings scatter.

Assay: qHTS of Nrf2 Activators: Hit Validation in Primary Assay; note: nearly all actives have a fitted effect of over 70% in size; for activation: 0% is about no effect
Details: Nrf2/ARE reporter cell assay; Potency: activation; series mostly up to 46.1 µM; activation: at the top concentration
Summary of the method: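 AREc32 cells stably carrying an ARE-driven firefly luciferase, plated overnight, then exposed 24 h at 37 °C to compounds at several concentrations. ARE activation read as luminescence with Steady-Glo after 30 min at room temperature.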
Potency is the fitted concentration of half-maximal effect.

| Structure (SMILES) | Potency | activation |
| --- | --- | --- |
| CCOC(=O)c1ccccc1N/C=C/C(=O)c1ccccc1 | 3.26 µM (active) |  |
| O=C(Nc1ccccc1O)c1cccc(NC(=O)c2ccco2)c1 | 4.11 µM (active) |  |
| COc1cccc(C(=O)Nc2cc(Cl)c(O)c(Cl)c2)c1 | 5.17 µM (active) |  |
| O=C(Nc1ccc2c(c1)C(=O)NC2=O)c1cccc(C(F)(F)F)c1 | 2.06 µM (active) |  |
| CCn1c(/C=C/c2ccccc2)nc2ccccc2c1=O | 4.11 µM (active) |  |
| O=C(Nc1ccccn1)Nc1ccccc1[N+](=O)[O-] | 4.11 µM (active) |  |
| CC(=O)Nc1ccc(O)c(-c2nc3ccccc3s2)c1 | 2.06 µM (active) |  |
| O=C(CSc1ncnc2c1oc1ccccc12)c1cccs1 | 5.17 µM (active) |  |
| COC(=O)c1ccc2nc(-c3ccco3)c(Cc3cccc(Cl)c3)n2c1 | 23.1 µM (active) |  |
| C/C(=N\NC(=O)c1c[nH]c2ccccc12)c1ccco1 | 3.66 µM (active) |  |
| CCOc1ccsc1C(=O)NNC(=O)c1ccco1 | 5.8 µM (active) |  |
| c1ccc(-c2nnc(-c3ccccc3)o2)cc1 | 6.51 µM (active) |  |
| CCOC(=O)c1ccccc1N/C=C/C(=O)c1cccs1 | 2.31 µM (active) |  |
| O=C(NNC(=O)C12CC3CC(CC(C3)C1)C2)c1cccc([N+](=O)[O-])c1 |  | 26.6% |
| N#Cc1cnc2cc(-c3ccccc3)nn2c1N | 6.51 µM (active) |  |
| Oc1ccc(NCc2cccc(OCc3ccc(F)cc3)c2)cc1 |  | 21.5% |
| Cc1nc(NCc2ccco2)nc2c1C(=O)CC(C)C2 (stereo not drawn) | 1.84 µM (active) |  |
| O=C(Nc1ccc(F)cc1)c1nsc(Cl)c1Cl | 1.64 µM (active) |  |
| O=[N+]([O-])c1ccc(Cl)cc1C=NNc1ccccn1 | 3.26 µM (active) |  |
| COCCN(C(=O)COC(=O)/C=C/c1ccccc1Cl)c1c(N)n(Cc2ccccc2)c(=O)[nH]c1=O | 11.6 µM (active) |  |
| COc1cccc(NC(=O)c2nc(SC)ncc2Cl)c1 | 2.91 µM (active) |  |
| CC(C)(C)SCCNC(=O)/C=C/c1cccc([N+](=O)[O-])c1 |  | 12.4% |
| CC(=O)Oc1ccc(-c2nc3c(C)cccc3c(=O)o2)cc1 | 9.2 µM (active) |  |
| O=C(CN1CCS(=O)(=O)CC1)N/N=C/c1cccc(C(F)(F)F)c1 | 2.31 µM (active) |  |
| COc1ccc(-c2cc3ccccc3oc2=O)cc1NC(=O)c1ccc([N+](=O)[O-])o1 | 3.26 µM (active) |  |
| Cc1ccccc1CS(=O)(=O)c1cnc2ccccc2n1 | 16.4 µM (active) |  |
| O=C(Nc1nc2ccccc2[nH]1)c1cccc([N+](=O)[O-])c1 | 2.06 µM (active) |  |
| CCNc1ccc(-c2nc(-c3ccco3)no2)cc1[N+](=O)[O-] | 1.46 µM (active) |  |
